Reference: the supplement of paper PMC10849652
About 8,800 targets were measured; listed, in parts, are those with a hit and a random draw of the rest. About 0.5% of all pairs of compound and target were hits. A number with no mark means an inactive call.

Legend:
Assay in all cases: log2 fold change, soluble protein after heating vs DMSO (PISA); higher = thermal stabilisation; K562 lysate, 10 uM; active = over 0.2 and 3.5 SD of the protein, either way, in both replicates (recomputed)
nilotinib = compound: Cc1cn(-c2cc(NC(=O)c3ccc(C)c(Nc4nccc(-c5cccnc5)n4)c3)cc(C(F)(F)F)c2)cn1 [nilotinib]
Procedure, shortened: (§1)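 The values are log-two fold changes in thermal stability compared with solvent controls and come from duplicates. They were obtained by TMTpro 16plex LC-MS/MS, with channel sums equalised, on the supernatant after 21,000xg for 90 min. That supernatant came from crude K562 extract at 1 mg/mL protein treated with 10 μM compound for 30 min, heated for 3 min across 48°C-58°C, pooled and brought to 0.5% NP-40 at 4°C.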

[1] = compound: Cc1nc(Nc2n[nH]c3c2CN(C(=O)N[C@H](CN(C)C)c2ccccc2)C3(C)C)c2sccc2n1
Procedure, shortened: as §1

dasatinib = compound: Cc1nc(Nc2ncc(C(=O)Nc3c(C)cccc3Cl)s2)cc(N2CCN(CCO)CC2)n1 [dasatinib]
Procedure, shortened: as §1

[2] = compound: Cc1ncc(-c2ccnc(Nc3ccc(S(C)(=O)=O)cc3)n2)n1C(C)C
Procedure, shortened: as §1

[3] = compound: Cn1cc(-c2ccc3c(c2)CCN3C(=O)Cc2cccc(C(F)(F)F)c2)c2c(N)ncnc21
Procedure, shortened: as §1

quisinostat = compound: Cn1cc(CNCC2CCN(c3ncc(C(=O)NO)cn3)CC2)c2ccccc21 [quisinostat]
Procedure, shortened: as §1

tipifarnib = compound: Cn1cncc1[C@@](N)(c1ccc(Cl)cc1)c1ccc2c(c1)c(-c1cccc(Cl)c1)cc(=O)n2C [tipifarnib]
Procedure, shortened: as §1

[4] = compound: NC(=O)Nc1cc(-c2cccc(F)c2)sc1C(=O)N[C@H]1CCCNC1
Procedure, shortened: as §1

[5] = compound: NC(=O)c1cnc(N[C@@H]2CCCC[C@@H]2N)nc1Nc1cccc(-n2nccn2)c1
Procedure, shortened: as §1

[6] = compound: NC1(c2ccc(-c3nc4ccn5c(=O)[nH]nc5c4cc3-c3ccccc3)cc2)CCC1
Procedure, shortened: as §1

[7] = compound: NCC(=O)Nc1ccc(-n2nc(C(F)(F)F)cc2-c2ccc3c(ccc4ccccc43)c2)cc1
Procedure, shortened: as §1

vorinostat = compound: O=C(CCCCCCC(=O)Nc1ccccc1)NO [vorinostat]
Procedure, shortened: as §1

silmitasertib = compound: O=C(O)c1ccc2c(c1)nc(Nc1cccc(Cl)c1)c1ccncc12 [silmitasertib]
Procedure, shortened: as §1

[8] = compound: O=C1NC(=O)C(c2cnc3ccccn23)=C1c1cn2c3c(cc(F)cc13)CN(C(=O)N1CCCCC1)CC2
Procedure, shortened: as §1

entospletinib = compound: c1cn2cc(-c3ccc4cn[nH]c4c3)nc(Nc3ccc(N4CCOCC4)cc3)c2n1 [entospletinib]
Procedure, shortened: as §1

Sequence of UniProt P51668 (P51668 whole entry, looked up): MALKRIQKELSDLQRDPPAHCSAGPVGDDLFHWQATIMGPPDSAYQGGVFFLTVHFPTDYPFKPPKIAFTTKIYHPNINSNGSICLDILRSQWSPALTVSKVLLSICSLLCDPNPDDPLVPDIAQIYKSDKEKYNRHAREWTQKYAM
Sequence of UniProt P04818 (P04818 whole entry, looked up): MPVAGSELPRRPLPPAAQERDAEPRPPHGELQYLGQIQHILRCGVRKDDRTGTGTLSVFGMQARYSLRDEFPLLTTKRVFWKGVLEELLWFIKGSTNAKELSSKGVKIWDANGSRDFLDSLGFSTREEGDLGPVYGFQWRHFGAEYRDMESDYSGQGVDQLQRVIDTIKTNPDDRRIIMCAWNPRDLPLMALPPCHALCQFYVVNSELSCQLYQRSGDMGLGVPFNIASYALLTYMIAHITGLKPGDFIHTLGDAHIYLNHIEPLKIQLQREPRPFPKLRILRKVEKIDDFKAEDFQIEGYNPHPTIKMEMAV
Sequence of UniProt Q8WVT3 (Q8WVT3 whole entry, looked up): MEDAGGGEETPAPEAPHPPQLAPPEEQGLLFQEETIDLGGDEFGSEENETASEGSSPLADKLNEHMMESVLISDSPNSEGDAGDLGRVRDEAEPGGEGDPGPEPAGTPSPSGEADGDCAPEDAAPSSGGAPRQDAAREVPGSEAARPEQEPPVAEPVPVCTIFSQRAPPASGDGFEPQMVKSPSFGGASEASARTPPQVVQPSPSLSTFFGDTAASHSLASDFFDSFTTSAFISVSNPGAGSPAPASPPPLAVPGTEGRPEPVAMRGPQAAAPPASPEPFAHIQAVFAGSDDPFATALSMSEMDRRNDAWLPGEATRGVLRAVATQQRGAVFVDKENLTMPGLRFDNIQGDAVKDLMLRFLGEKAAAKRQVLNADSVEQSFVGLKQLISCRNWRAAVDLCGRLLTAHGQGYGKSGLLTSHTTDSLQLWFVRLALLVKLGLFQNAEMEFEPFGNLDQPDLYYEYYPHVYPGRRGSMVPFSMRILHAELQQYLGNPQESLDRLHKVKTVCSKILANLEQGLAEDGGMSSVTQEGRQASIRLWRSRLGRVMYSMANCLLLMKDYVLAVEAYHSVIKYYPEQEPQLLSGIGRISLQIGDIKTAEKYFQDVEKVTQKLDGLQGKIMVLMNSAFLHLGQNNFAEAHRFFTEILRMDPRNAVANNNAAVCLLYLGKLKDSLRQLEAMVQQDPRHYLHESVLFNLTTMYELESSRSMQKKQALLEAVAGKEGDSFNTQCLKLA
Sequence of UniProt Q6YHU6 (Q6YHU6 whole entry, looked up): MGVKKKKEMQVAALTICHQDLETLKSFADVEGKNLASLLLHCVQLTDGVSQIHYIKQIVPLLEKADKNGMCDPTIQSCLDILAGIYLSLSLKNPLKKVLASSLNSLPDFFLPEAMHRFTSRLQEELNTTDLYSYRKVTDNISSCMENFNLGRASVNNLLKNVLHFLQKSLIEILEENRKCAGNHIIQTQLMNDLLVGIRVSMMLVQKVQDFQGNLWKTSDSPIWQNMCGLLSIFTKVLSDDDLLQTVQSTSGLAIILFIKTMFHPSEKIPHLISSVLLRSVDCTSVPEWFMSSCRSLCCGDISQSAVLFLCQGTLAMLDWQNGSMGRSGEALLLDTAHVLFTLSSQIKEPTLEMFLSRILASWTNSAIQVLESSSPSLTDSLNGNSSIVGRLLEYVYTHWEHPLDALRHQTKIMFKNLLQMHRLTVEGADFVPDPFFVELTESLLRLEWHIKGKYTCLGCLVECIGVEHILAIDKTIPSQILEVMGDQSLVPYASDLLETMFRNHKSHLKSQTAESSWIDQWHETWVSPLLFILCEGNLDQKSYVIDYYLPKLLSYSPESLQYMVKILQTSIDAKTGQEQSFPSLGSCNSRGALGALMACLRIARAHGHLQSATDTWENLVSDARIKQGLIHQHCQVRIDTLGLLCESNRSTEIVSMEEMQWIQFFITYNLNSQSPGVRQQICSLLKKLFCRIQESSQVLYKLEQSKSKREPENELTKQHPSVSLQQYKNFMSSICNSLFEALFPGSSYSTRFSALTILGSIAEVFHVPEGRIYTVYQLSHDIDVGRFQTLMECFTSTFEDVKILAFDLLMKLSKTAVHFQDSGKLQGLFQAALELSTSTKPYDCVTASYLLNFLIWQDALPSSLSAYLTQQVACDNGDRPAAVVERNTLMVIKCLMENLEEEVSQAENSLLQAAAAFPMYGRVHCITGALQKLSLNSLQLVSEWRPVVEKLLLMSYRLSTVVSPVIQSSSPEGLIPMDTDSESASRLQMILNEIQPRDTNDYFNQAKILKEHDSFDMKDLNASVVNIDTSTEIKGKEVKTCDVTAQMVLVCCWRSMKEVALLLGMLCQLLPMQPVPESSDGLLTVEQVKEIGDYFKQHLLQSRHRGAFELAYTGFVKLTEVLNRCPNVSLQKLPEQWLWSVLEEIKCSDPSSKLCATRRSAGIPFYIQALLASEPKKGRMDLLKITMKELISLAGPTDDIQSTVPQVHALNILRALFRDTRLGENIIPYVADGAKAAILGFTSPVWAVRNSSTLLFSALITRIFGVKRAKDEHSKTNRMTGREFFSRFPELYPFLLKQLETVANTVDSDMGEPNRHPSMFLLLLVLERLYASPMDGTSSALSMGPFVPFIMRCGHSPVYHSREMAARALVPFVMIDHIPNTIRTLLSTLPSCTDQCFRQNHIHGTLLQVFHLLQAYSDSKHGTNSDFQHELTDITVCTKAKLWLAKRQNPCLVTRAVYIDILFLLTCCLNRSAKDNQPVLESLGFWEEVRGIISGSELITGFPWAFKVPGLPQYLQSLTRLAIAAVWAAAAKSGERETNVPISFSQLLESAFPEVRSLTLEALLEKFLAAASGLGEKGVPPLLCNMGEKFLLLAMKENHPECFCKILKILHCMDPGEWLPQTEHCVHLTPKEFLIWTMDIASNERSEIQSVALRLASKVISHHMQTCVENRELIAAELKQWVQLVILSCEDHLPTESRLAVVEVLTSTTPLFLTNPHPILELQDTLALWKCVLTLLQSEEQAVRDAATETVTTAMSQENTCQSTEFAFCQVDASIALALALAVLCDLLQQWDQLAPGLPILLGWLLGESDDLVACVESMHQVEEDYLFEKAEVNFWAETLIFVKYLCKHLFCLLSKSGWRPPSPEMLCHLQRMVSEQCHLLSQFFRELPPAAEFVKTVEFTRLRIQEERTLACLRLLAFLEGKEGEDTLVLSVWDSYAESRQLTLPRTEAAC
Sequence of UniProt Q9UJT0 (Q9UJT0 whole entry, looked up): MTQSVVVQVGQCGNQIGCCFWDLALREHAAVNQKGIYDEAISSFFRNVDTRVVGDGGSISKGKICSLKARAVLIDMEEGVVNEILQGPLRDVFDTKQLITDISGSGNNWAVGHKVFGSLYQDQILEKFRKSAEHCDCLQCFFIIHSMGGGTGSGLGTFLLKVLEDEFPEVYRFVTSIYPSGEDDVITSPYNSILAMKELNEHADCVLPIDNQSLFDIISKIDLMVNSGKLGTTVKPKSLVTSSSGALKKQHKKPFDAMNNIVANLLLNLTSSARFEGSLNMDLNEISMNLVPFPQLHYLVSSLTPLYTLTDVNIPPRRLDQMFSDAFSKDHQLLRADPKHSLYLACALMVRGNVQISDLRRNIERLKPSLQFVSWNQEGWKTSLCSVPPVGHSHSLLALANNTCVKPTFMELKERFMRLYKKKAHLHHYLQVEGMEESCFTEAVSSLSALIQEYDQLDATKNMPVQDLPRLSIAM
Sequence of UniProt Q9BUB7 (Q9BUB7 whole entry, looked up): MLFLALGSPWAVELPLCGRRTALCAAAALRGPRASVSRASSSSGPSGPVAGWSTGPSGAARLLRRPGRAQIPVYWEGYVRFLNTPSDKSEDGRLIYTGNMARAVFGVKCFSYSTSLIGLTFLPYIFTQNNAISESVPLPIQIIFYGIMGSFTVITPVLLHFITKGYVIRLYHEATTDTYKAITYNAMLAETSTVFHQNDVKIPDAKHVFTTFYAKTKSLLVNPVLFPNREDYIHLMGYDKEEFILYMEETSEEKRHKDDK
Sequence of UniProt Q9NYB0 (Q9NYB0 whole entry, looked up): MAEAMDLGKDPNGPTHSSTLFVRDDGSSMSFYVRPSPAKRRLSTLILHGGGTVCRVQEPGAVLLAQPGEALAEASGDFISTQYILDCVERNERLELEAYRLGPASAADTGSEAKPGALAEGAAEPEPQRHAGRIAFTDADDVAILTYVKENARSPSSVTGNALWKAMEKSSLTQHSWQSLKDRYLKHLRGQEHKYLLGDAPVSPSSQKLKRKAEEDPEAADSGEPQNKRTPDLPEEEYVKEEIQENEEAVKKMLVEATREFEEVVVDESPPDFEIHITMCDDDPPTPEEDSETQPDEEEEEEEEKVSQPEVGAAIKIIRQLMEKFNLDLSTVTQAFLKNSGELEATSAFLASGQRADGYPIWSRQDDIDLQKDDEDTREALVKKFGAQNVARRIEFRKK
Sequence of UniProt Q9NX07 (Q9NX07 whole entry, looked up): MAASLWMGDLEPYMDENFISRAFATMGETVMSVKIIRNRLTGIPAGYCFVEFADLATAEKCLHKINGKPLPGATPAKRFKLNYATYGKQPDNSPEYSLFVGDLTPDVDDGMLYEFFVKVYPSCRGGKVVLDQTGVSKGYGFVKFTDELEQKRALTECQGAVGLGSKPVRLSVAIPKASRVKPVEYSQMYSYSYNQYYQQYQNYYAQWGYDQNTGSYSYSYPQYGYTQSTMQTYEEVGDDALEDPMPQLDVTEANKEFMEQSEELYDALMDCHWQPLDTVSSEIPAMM
Sequence of UniProt Q9BZV1 (Q9BZV1 whole entry, looked up): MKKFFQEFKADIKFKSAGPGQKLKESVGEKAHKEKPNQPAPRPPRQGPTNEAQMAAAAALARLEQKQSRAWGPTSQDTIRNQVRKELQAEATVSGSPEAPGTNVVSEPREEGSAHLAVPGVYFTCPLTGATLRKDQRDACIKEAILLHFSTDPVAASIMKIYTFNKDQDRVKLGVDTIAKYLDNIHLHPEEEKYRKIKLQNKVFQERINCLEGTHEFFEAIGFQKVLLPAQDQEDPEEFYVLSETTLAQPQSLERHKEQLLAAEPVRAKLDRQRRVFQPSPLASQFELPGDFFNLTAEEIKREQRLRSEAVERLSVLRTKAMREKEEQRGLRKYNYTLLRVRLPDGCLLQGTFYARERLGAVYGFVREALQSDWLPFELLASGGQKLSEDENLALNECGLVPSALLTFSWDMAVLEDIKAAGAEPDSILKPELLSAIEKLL

Target | log2 fold change (nilotinib) | log2 fold change [1] | log2 fold change (dasatinib) | log2 fold change [2] | log2 fold change [3] | log2 fold change (quisinostat) | log2 fold change (tipifarnib) | log2 fold change [4] | log2 fold change [5] | log2 fold change [6] | log2 fold change [7] | log2 fold change (vorinostat) | log2 fold change (silmitasertib) | log2 fold change [8] | log2 fold change (entospletinib)
TYMS (UniProt P04818) | 0.012 | -0.032 | -0.023 | -0.015 | 0.01 | -0.001 | -0.02 | 0.034 | 0.015 | -0.032 | -0.02 | -0.231 (active) | 0.009 | -0.005 | 0.031
TLK2 isoform 2 (UniProt Q86UE8) | -0.008 | 0.243 | -0.004 | 0.162 | 0.007 | -0.099 | 0.005 | 0.073 | 0.048 | -0.035 | 0.019 | -0.24 | 0.057 | 0.118 | -0.135
TPP2 (UniProt P29144) | 0.013 | -0.005 | -0.005 | -0.02 | 0.019 | 0.01 | 0.006 | 0.013 | 0 | 0.003 | -0.015 | -0.121 | 0.02 | -0.011 | 0.003
UGDH (UniProt O60701) | 0.008 | -0.012 | 0.217 (active) | 0.009 | -0.034 | 0.019 | 0.007 | 0.039 | -0.01 | 0.006 | 0.039 | -0.206 | 0.001 | 0.01 | -0.01
UBE2D1 (UniProt P51668) | 0.259 (active) | -0.093 | -0.1 | -0.064 | 0.033 | 0.108 | -0.065 | -0.06 | -0.066 | 0.029 | -0.01 | 0.088 | -0.101 | -0.001 | 0.056
TPP2 (UniProt Q5VZU9) | 0.066 | 0.035 | -0.194 | -0.015 | 0.036 | 0.084 | -0.001 | 0.107 | -0.006 | -0.039 | -0.125 | -0.173 | 0.044 | 0.002 | 0.109
TRAPPC12 (UniProt Q8WVT3) | -0.007 | 0.025 | 0.024 | -0.05 | 0.038 | 0.003 | 0.039 | -0.018 | -0.007 | 0.013 | 0.032 | -0.258 (active) | 0.005 | 0.043 | -0.001
UBR4 (UniProt Q5T4S7) | 0.007 | 0.002 | -0.027 | 0.001 | 0.018 | -0.014 | -0.001 | 0.023 | -0.005 | -0.001 | 0 | -0.14 | 0.027 | -0.008 | 0.009
TRIM33 (UniProt H0Y612) | -0.021 | 0.153 | 0.043 | 0.138 | -0.033 | -0.238 | -0.052 | 0.069 | -0.036 | -0.106 | -0.039 | -0.335 (active) | 0.061 | 0.03 | 0.084
TCP11L1 (UniProt Q9NUJ3) | 0.062 | -0.114 | -0.034 | -0.035 | 0.01 | -0.055 | -0.003 | 0.051 | -0.022 | 0.028 | 0 | -0.317 (active) | -0.043 | 0.006 | 0.019
TUBE1 (UniProt Q9UJT0) | 0.036 | -0.051 | 0.017 | -0.046 | -0.028 | -0.037 | 0.029 | 0.064 | 0.007 | 0.025 | 0.024 | -0.264 (active) | -0.049 | -0.036 | -0.027
TRNAU1AP (UniProt Q9NX07) | -0.145 | 0.016 | 0.018 | 0.046 | 0.015 | 0.012 | -0.06 | 0.059 | -0.011 | -0.013 | 0.079 | -0.178 | 0.026 | -0.017 | -0.047
THADA (UniProt Q6YHU6) | 0.009 | 0.012 | -0.048 | 0.008 | 0.027 | -0.115 | -0.011 | 0.053 | 0.007 | 0.002 | 0.009 | -0.456 (active) | 0.013 | 0.015 | 0.006
UBP1 (UniProt Q9NZI7) | -0.019 | -0.039 | 0.008 | 0.05 | 0.002 | -0.125 | -0.084 | 0.01 | 0.008 | -0.058 | -0.002 | -0.182 | 0.008 | -0.01 | -0.002
TTC38 (UniProt Q5R3I4) | 0.02 | 0.016 | 0.029 | 0.059 | -0.003 | 0.293 (active) | 0.026 | -0.036 | 0.015 | 0.029 | 0.017 | -0.044 | -0.014 | -0.022 | 0.029
TTK (UniProt P33981) | 0.007 | 0.236 | -0.014 | 0.185 | 0.013 | -0.062 | -0.147 | 0.034 | -0.001 | -0.057 | -0.009 | -0.183 | 0.004 | -0.03 | -0.039
TMEM70 (UniProt Q9BUB7) | -0.05 | -0.046 | -0.065 | 0.023 | -0.003 | -0.206 | -0.007 | 0.02 | 0.009 | -0.001 | -0.081 | 0.122 | 0.017 | -0.108 | 0.015
TP53RK (UniProt Q96S44) | 0.011 | 0 | 0.052 | 0.047 | 0.057 | 0.002 | 0.048 | 0.021 | 0.041 | -0.013 | -0.017 | 0.049 | -0.19 | -0.014 | 0.031
TSFM (UniProt P43897) | -0.013 | 0.021 | -0.034 | -0.028 | 0.017 | -0.016 | 0.002 | 0.002 | 0.037 | -0.026 | 0.002 | -0.261 (active) | 0.043 | 0.035 | -0.014
TERF2IP (UniProt Q9NYB0) | 0.012 | 0.013 | 0.018 | 0.009 | 0.005 | 0.024 | -0.012 | 0.011 | -0.017 | -0.003 | 0.038 | 0.072 | 0.008 | 0.011 | 0.011
UBXN6 (UniProt Q9BZV1) | -0.033 | 0.042 | 0.017 | -0.065 | 0.046 | 0.028 | 0.016 | 0.013 | 0.068 | -0.013 | 0.04 | -0.28 (active) | 0.018 | -0.026 | -0.009
